The list is not random: actives were taken first. Their share in the collection is about 4.1%.
DAX1 inh-1 = NR0B1 (DAX1) inhibition. inhibition, % at 6.75 µM. 340,000 compounds, 0.99% hits. P51843. HEK293 Gal4-DAX1 luciferase reporter, luminescence. AID 504766;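 active = inhibition above the mean over all tested compounds plus 3 SD, cut at about 4.2% in these data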;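 also: 0% = DAX1-transfected cells with DMSO and 100% = empty-vector control cells with DMSO; inhibition shows as a rise in luminescence from relieved DAX1 repression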
Target sequence (P51843 207-470 limits assumed): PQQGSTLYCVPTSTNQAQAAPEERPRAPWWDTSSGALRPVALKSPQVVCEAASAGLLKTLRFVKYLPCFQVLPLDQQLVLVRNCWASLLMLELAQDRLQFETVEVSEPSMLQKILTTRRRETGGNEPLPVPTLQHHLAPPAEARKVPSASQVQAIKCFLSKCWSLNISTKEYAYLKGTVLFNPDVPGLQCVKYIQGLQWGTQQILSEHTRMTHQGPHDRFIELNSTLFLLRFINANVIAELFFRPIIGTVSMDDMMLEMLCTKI
DAX1 inh-2 = DAX1 (NR0B1) inhibition, primary screen. HEK293T StAR-luciferase reporter, SF-1/DAX-1 repression relief. inhibition, % at 6.8 µM. 370,000 compounds, 1.1% hits. AID 652010;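 active = inhibition above the mean over all tested compounds plus 3 SD, cut at about 3.6% in these data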;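 also: 0% = DAX-1 cells with DMSO and 100% = cells lacking DAX-1 with DMSO; higher inhibition means more luminescence from relief of DAX-1 repression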
hgDAF12 agonist = hgDAF-12 agonism, primary luciferase screen | HEK293 GAL4-hgDAF12 UAS-luciferase reporter, agonist luminescence; normalized to butyrate control | activation, % at 6.8 µM | 370,000 compounds, 1.8% hits;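 active = activation above a cutoff set at the mean of all screened compounds plus 3 SD, cut at about 10% in these data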;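 also: 0% = DMSO wells and 100% = sodium butyrate wells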
hcDAF-12 act = activators of H. contortus DAF-12 nuclear receptor | HEK293 hcDAF-12 lit1-tk-luc reporter, luminescence; 0% DMSO, 100% Δ7-dafachronic acid | 370,000 compounds, 1.4% hits | activation, % at 6.8 µM | AID 652067;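 active = activation above the mean of all tested compounds plus 3 SD, cut at about 5.5% in these data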;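 also: 100% = response to 3 µM Δ7-dafachronic acid high control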
ssDAF-12 act = activates DAF-12 receptor from parasite S. stercoralis. 370,000 compounds, 1% hits. activation, % at 6.8 µM. AID 652126. HEK293 ssDAF-12/GRIP1 lit1-tk-luc reporter, luminescence; % of 3 µM dafachronic acid response;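 active = activation above the mean over all tested compounds plus 3 SD, cut at about 0.9% in these data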;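 also: 0% = DMSO-only wells and 100% = 3 µM delta7-dafachronic acid wells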
Starred values were filed as active, the others as inactive; . = not tested or not shown.

SMILES | DAX1 inh-1 | DAX1 inh-2 | hgDAF12 agonist | hcDAF-12 act | ssDAF-12 act
O=C(NCc1ccco1)c1ccc(-c2ccc(Cl)cc2)o1 | -1 | 0 | 8 | -1 | -1
CCC(Sc1nc2ccncc2[nH]1)C(=O)Nc1ccc(C)c(Cl)c1 (centres undefined) | 1 | 1 | 1 | 1 | -1
O=C(Nc1nc2ccc([N+](=O)[O-])cc2s1)C1CCCO1 (centres undefined) | 5.4* | 1 | 6 | 2 | 0
Cc1ccsc1/C=N/Nc1nc(=O)[nH]nc1C | 2 | 2 | 16* | 2 | 0
COc1ccc(C(=O)Cc2ccc3c(c2)OCO3)c(O)c1 | 1 | 3 | 9 | 4 | 1.4*
Nc1ccc2ccc(N)cc2c1 | . | -2 | -4 | 0 | -1
Cc1cccnc1NC(=O)c1ccc(S(=O)(=O)N2CCCCCC2)cc1 | 1 | 0 | 1 | 0 | -1
CC(C)(C)OC(=O)N1CCCC(C(=O)Nc2cccc(C(=O)NC3CC3)c2)C1 (centres undefined) | 1 | 0 | -1 | 0 | -1
CC(C)N1CSC(=S)N(Cc2ccccc2)C1 | 1 | 0 | 1 | -2 | -1
O=C(OCC(F)(F)F)c1cccc(COc2ccc3ccccc3c2)c1 | -5 | 5.6* | 15* | 6.1* | 0
COc1cccc(C(=O)NCCS(=O)(=O)NCCc2ccccc2)c1 | 1 | 4.0* | 8 | 3 | 0
C[C@@H]1NS(=O)(=O)c2c(F)cccc2O[C@@H]1c1ccccc1 | . | 0 | -1 | 0 | -1
c1ccc(CSc2nnc3ccc(-c4cccs4)nn23)nc1 | 1 | 0 | 4 | 1 | -2
O=C(/C=C/[C@H]1O[C@@H](n2cnc3c(NC(=O)c4ccccc4)ncnc32)[C@H](O)[C@@H]1O)NCCCN1CCCC1=O | . | 0 | -1 | -1 | -1
CC1=Cc2ccccc2C(C#N)N1C(=O)c1ccccc1 (centres undefined) | 1 | 0 | 1 | 0 | -1
CC1CCN(C(=O)CSc2nnc(Cc3cc(=O)[nH]c(=O)[nH]3)n2-c2ccc(Cl)cc2)CC1 | 5.3* | 0 | 1 | 0 | -1
CCc1ccc(NC(=O)Nc2ccc3c(c2)CCC3)cc1 | 0 | 3.7* | 4 | 0 | -1
CC1(C)CC(=O)C(C(N)=NC(=O)c2ccccc2)=C(O)C1 | -2 | 0 | 3 | -2 | -1
COc1ccc2[nH]cc(C(=O)CCl)c2c1 | -4 | -2 | 0 | 0 | -1
Cc1ccc(C(=O)Nc2c3c(nn2-c2ccccc2)CS(=O)(=O)C3)cc1C | 1 | 0 | 0 | 5.8* | -1
Cc1ccc(-n2c(SCC(=O)Nc3ccc4c(c3)OCCO4)nnc2-c2cccnc2)cc1 | . | -1 | 1 | -3 | -2
Cc1cccc(NC(=O)CSc2nc3c([nH]c4ccccc43)c(=O)n2C)c1 | -1 | 1 | 5 | 6.0* | 1
NS(=O)(=O)c1ccc(NC(=O)CCCCC(=O)Nc2ccc(S(N)(=O)=O)cc2)cc1 | 4.4* | 0 | -1 | -1 | -1
CCC1=C(NCc2ccccc2)COC1=O | 4.3* | 1 | -2 | 1 | -2
O=C(O)c1cccnc1SC1CC(=O)N(c2ccccc2)C1=O (centres undefined) | 1 | 0 | 0 | 0 | -1
Cc1cc(C(=O)COC(=O)C23CC4CC(CC(O)(C4)C2)C3)c(C)n1C | 4.5* | 3 | 11* | 5 | 1
CCN(CC)C(=O)CCCSc1nnc(Nc2ccccc2F)s1 | 0 | 1 | 13* | 2 | -1
COc1ccccc1C=NN=C(N)C(N)=NN=Cc1ccccc1OC | -1 | -1 | 2 | 0 | 0
COc1ccc(OCCNC(=O)c2ccccc2Cl)cc1 | -1 | 0 | 2 | -1 | 0
Cc1csc(C(C)NC(=O)c2ccc(OC3CCN(CCc4ccccc4)CC3)cc2)n1 (centres undefined) | 0 | 0 | 1 | -1 | -1

Bioassay records deposited in PubChem by The Scripps Research Institute Molecular Screening Center.
